This is an account of results in paper PMC4336329 (PLoS ONE, 2015).

The structures appear in SMILES notation. The campaign covered roughly 310,000 compounds. About 14,000 (4.5%) showed an effect of 50% or more. Effects have a minus sign here. The sample holds strong results, similar compounds and a random draw of the others, so the mix is not that of the screen.
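Note: peak tail current of the secondary pulse compared with the same well before compound.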

This experiment deals with human ether-à-go-go-related gene (hERG) potassium channel (human, UniProt Q12809). Briefly: primary screen, population patch clamp on CHO cells stably expressing hERG; higher = less effect of the substance.
Sequence of human ether-à-go-go-related gene (hERG) potassium channel (Q12809 whole entry, looked up): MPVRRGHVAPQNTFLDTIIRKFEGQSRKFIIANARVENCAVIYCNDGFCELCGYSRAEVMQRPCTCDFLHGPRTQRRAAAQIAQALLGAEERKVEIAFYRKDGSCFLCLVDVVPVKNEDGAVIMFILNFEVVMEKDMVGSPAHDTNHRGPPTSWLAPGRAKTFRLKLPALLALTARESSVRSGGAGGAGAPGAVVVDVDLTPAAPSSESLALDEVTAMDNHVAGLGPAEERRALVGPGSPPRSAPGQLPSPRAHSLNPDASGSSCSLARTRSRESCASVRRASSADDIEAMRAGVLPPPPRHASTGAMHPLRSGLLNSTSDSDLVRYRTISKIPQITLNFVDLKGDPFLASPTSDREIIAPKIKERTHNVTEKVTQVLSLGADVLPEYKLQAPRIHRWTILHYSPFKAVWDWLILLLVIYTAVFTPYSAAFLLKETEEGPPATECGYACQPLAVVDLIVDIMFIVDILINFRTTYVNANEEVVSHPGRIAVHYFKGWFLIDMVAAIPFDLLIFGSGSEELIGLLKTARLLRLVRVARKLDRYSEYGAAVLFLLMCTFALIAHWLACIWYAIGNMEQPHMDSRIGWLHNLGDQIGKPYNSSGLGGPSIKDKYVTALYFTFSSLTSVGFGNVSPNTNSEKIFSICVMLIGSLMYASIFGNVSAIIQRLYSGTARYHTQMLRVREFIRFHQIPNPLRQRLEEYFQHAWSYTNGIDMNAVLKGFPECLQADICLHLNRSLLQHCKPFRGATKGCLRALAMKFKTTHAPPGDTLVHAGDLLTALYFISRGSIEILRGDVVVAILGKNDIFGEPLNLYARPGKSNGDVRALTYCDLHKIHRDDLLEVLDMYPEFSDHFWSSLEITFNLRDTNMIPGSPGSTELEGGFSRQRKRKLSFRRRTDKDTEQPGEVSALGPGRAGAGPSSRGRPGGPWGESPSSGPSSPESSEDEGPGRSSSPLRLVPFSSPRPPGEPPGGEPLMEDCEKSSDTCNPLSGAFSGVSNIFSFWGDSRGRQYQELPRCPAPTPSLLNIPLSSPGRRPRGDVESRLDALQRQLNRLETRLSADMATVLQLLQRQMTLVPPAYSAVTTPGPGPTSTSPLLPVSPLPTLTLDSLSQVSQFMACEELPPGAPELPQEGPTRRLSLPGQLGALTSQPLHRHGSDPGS
In the case of `C1CCC(NC2=NCCC2)CC1.Cl`, the “hERG current change (%, negative = inhibition) at 10uM” value is -1.01%.

For `Cc1oc(-c2cccc(Cl)c2)nc1CN1CCC(C(=O)NCc2cccnc2)CC1`, the “hERG current change (%, negative = inhibition) at 10uM” value is -60.9%.

`CCCOc1ccc(Cn2c(C)nc([N+](=O)[O-])c2SCC(O)COC)cc1[N+](=O)[O-]` (stereo not drawn): the “hERG current change (%, negative = inhibition) at 10uM” value is on record as -66%.

For `CCOC(=O)Cc1csc(NC(=O)COc2ccccc2OCC)n1`, the “hERG current change (%, negative = inhibition) at 10uM” value is -24.2%.

For the compound `O=C(CSc1nnnn1C1CCCCC1)NNC(=O)c1ccco1`, the “hERG current change (%, negative = inhibition) at 10uM” value is 11.3%.

For `COc1ccc(N2C(=O)C3C(c4ccc(OC)cc4O)NC(Cc4ccccc4)(C(=O)O)C3C2=O)cc1` (stereo not drawn), the “hERG current change (%, negative = inhibition) at 10uM” value is reported as 19.5%.

For the compound `COc1ccccc1C1c2ccc3ccccc3c2Oc2ncn(CCN(C)C)c(=N)c21` (stereo not drawn), the “hERG current change (%, negative = inhibition) at 10uM” value is recorded as -61.8%.

For `O=C(N/C(=C\c1cccs1)C(=O)N1CCOCC1)c1cccs1`, the “hERG current change (%, negative = inhibition) at 10uM” value is on record as -9.07%.

As for `Cc1ccc(S(=O)(=O)N2CCN(Cc3nc4sc5c(c4c(=O)[nH]3)CCCC5)CC2)cc1`, the “hERG current change (%, negative = inhibition) at 10uM” value is -21.3%.

In the case of `O=C(CCNC(=O)c1ccc(Cl)cc1)NCC(c1ccco1)N1CCCCC1` (stereo not drawn), the “hERG current change (%, negative = inhibition) at 10uM” value was found to be -31%.

In the case of `CN1CCc2nc(SCC(=O)Nc3ccc(Cl)cc3)c(C#N)cc2C1`, the “hERG current change (%, negative = inhibition) at 10uM” value is reported as -38.4%.

For `O=C(CN1CCN(S(=O)(=O)c2ccc(Br)cc2)CC1)N/N=C/c1ccc(Cl)c([N+](=O)[O-])c1`, the “hERG current change (%, negative = inhibition) at 10uM” value came out at -17.9%.

Turning to `C=CCn1c(SCc2ccccc2C#N)nnc1-c1ccccc1O`, the “hERG current change (%, negative = inhibition) at 10uM” value worked out at -23.7%.

As for `c1ccc(CNc2nc(NCc3ccco3)nc(N3CCOCC3)n2)cc1`, the “hERG current change (%, negative = inhibition) at 10uM” value is listed as -28.5%.

Turning to `O=C(COc1ccc2c3c(c(=O)oc2c1)CCC3)N1CCN(c2ccccc2)CC1`, the “hERG current change (%, negative = inhibition) at 10uM” value is on record as -12.6%.

Consider `O=C(NC1CCC(=O)N(CCSc2ccccc2)CC1)OCc1ccccc1` (stereo not drawn), for which the “hERG current change (%, negative = inhibition) at 10uM” value was -59.2%.

With `CCCc1cc(=O)oc2cc(C)cc(OCC(=O)NCC(O)c3ccccc3)c12` (stereo not drawn), the “hERG current change (%, negative = inhibition) at 10uM” value turned out to be 13.5%.

As to `O=C(Nc1nnc(-c2ccco2)o1)c1cccc(N2C(=O)CCC2=O)c1`, the “hERG current change (%, negative = inhibition) at 10uM” value was 7.91%.

Take `O=C(N/N=C/c1ccco1)c1cc(C2CC2)nc2ccccc12`: the “hERG current change (%, negative = inhibition) at 10uM” value was 4.56%.

On to `CC(C)CCN1C(Nc2ccccc2)=NC[C@@H]1Cc1ccccc1`, for which the “hERG current change (%, negative = inhibition) at 10uM” value is recorded as -47.9%.

`CN(Cc1nc2ccccc2n1C)S(C)(=O)=O`: the “hERG current change (%, negative = inhibition) at 10uM” value is given as -5.28%.

Consider `CC(C)=CCN1CCN(CCCc2ccccc2)CC1CCO` (stereo not drawn), for which the “hERG current change (%, negative = inhibition) at 10uM” value turned out to be -26.8%.

As to `N#Cc1ccc(C(=O)Nc2nc3ccccc3[nH]2)cc1`, the “hERG current change (%, negative = inhibition) at 10uM” value is listed as 19%.

Regarding `Cc1c(C(=O)N/N=C/c2ccc(N(C)C)cc2)[nH]c2ccc(Cl)cc12`, the “hERG current change (%, negative = inhibition) at 10uM” value worked out at 2.69%.
